Experimental data from the supplement of paper PMC6522484.
± gives the standard deviation of the averaged measurements.

The molecules below were run on DLD1 (assay: TCF/Wnt firefly luciferase reporter signal relative to plate median (fraction of plate median); higher = higher Wnt reporter signal). Details: 10 µM; treatment time 24 h; reporter: 7TFP.
Outline: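 Colorectal cancer cell lines carrying stably transduced lentiviral TCF/Wnt firefly luciferase reporters (7TFP or TCF4/Wnt) were plated in 384-well plates and treated 24 h later with kinase inhibitor library compounds at a final 10 µM for 24 h. Firefly luciferase or CellTiterGlo luminescence was read on parallel plates with a Tecan F500 reader. Signals were normalised per well to the plate median in webcellHTS2 (additive, no log transformation), and values are the mean of two independent replicates.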

SMILES	TCF/Wnt firefly luciferase reporter signal
CC(C)(C)c1cc(/C=C(\C#N)C(N)=S)cc(C(C)(C)C)c1O [Tyrphostin AG 879 (AG 879)]	0.707 ± 0.12
C=CC(=O)Nc1cc2c(Nc3ccc(F)c(Cl)c3)ncnc2cc1OCCCN1CCOCC1 [CI-1033 (Canertinib)]	0.353 ± 0.013
NCC(=O)Nc1ccc(-n2nc(C(F)(F)F)cc2-c2ccc3c(ccc4ccccc43)c2)cc1	1.09 ± 0.085
COc1ccc(-c2cc3c(C)nc(N)nc3n([C@H]3CC[C@H](OCCO)CC3)c2=O)cn1	0.348 ± 0.096
Clc1ccc(C2(c3ccc(-c4cn[nH]c4)cc3)CCNCC2)cc1	1.13 ± 0.13
C[S+]([O-])c1ccc(-c2nc(-c3ccc(F)cc3)c(-c3ccncc3)[nH]2)cc1 (stereo unspecified)	0.82 ± 0.16
C=CC(=O)Nc1ccc2ncnc(Nc3ccc(OCc4cccc(F)c4)c(Cl)c3)c2c1	0.691 ± 0.0099
CCn1nnc2c(N3CCOCC3)nc(-c3ccc(NC(=O)Nc4ccc(C(=O)N5CCN(C)CC5)cc4)cc3)nc21	0.633 ± 0.025
O=c1cc(N2CCOCC2)oc2c(-c3cccc4c3sc3ccccc34)cccc12	1.19 ± 0.064
Cc1cnc(Nc2ccc(N3CCN(C)CC3)cc2)nc1Nc1cccc(S(=O)(=O)NC(C)(C)C)c1	1.37 ± 0.2
COc1ccc(S(=O)(=O)N(C(C)=O)c2ccccc2/C=C/c2cc[n+]([O-])cc2)cc1	0.725 ± 0.03
COc1cc2ncnc(Nc3ccc(F)c(Cl)c3)c2cc1OCCCN1CCOCC1 [Gefitinib (Iressa)]	1.005 ± 0.0071
CN1CCN(c2cccc(Nc3nc4c(-c5ccc(S(C)(=O)=O)cc5)cccn4n3)c2)CC1	0.96 ± 0.1
CC(=O)Nc1nc(C)c(-c2ccc(Cl)c(S(=O)(=O)NCCO)c2)s1	0.9 ± 0.037
CCC[C@H](NC(=O)/C(C#N)=C/c1cccc(Br)n1)c1ccccc1	0.0449 ± 0.0065
CCS(=O)(=O)c1cccc(-c2cc(C(=O)NC3CCN(C)CC3)c(C)c3[nH]c4ncc(C)cc4c23)c1	1.25 ± 0.078
CC(C)n1nc(-c2ccc3oc(N)nc3c2)c2c(N)ncnc21	0.341 ± 0.062
COc1cc2c(N3CCN(C(=O)Nc4ccc(OC(C)C)cc4)CC3)ncnc2cc1OCCCN1CCCCC1 [Tandutinib (MLN518)]	0.956 ± 0.12

SMILES	TCF/Wnt firefly luciferase reporter signal
O=C1NC(=O)C(c2ccccc2[N+](=O)[O-])=C1Nc1ccc(O)c(Cl)c1	1.63 ± 0.24
COc1cccc(-c2cc(=O)c3ccccc3o2)c1N	1.71 ± 0.2
Cc1ccc(NC(=O)c2ccc(CN3CCN(C)CC3)cc2)cc1Nc1nccc(-c2cccnc2)n1 [Imatinib (Gleevec)]	1.65 ± 0.057
COc1cc2c(Nc3ccc(NC(=O)c4ccccc4)cc3)ncnc2cc1OCCCN1CCOCC1	1.13 ± 0.085
CC(C)CC(=O)Nc1n[nH]c2c1CN(C(=O)C1CCN(C)CC1)C2(C)C	1.33 ± 0.26
CNC(=O)Nc1ccc(-c2nc(N3CC4CCC(C3)O4)c3cnn(C4CCC5(CC4)OCCO5)c3n2)cc1	0.356 ± 0.076
CCOc1cc2ncc(C#N)c(Nc3ccc(OCc4ccccn4)c(Cl)c3)c2cc1NC(=O)/C=C/CN(C)C [Neratinib (HKI-272)]	0.521 ± 0.3
N#CCNC(=O)c1ccc(-c2ccnc(Nc3ccc(N4CCOCC4)cc3)n2)cc1	1.32 ± 0.26
Cc1ncc(-c2ccnc(Nc3ccc(S(C)(=O)=O)cc3)n2)n1C(C)C	0.499 ± 0.026
O=C(O)c1ccc2c(c1)nc(Nc1cccc(Cl)c1)c1ccncc12 [cx-4945 (Silmitasertib)]	0.508 ± 0.15
CC(=O)Nc1cccc(-n2c(=O)n(C3CC3)c(=O)c3c(Nc4ccc(I)cc4F)n(C)c(=O)c(C)c32)c1	1.09 ± 0.52
Nc1ncnc2c1c(-c1cccc(OCc3ccccc3)c1)cn2C1CC(CN2CCCC2)C1 (stereo unspecified)	0.627 ± 0.15
COc1cc2c(Oc3ccc(NC(=O)C4(C(=O)Nc5ccc(F)cc5)CC4)cc3F)ccnc2cc1OCCCN1CCOCC1	0.794 ± 0.15
CCN1CCN(c2ccc(Nc3cc(N(C)C(=O)Nc4c(Cl)c(OC)cc(OC)c4Cl)ncn3)cc2)CC1	1.24 ± 0.11
Cc1[nH]c(/C=C2\C(=O)Nc3ccccc32)c(C)c1CCC(=O)O	1.93 ± 0.38
CN1CCN(c2ccc3nc(-c4c(N)c5c(F)cccc5[nH]c4=O)[nH]c3c2)CC1 [Dovitinib Dilactic acid (TKI258 Dilactic acid)]	1.1 ± 0.099
Cc1[nH]c(/C=C2\C(=O)Nc3ccc(S(=O)(=O)Cc4c(Cl)cccc4Cl)cc32)c(C)c1C(=O)N1CCC[C@@H]1CN1CCCC1	0.7 ± 0.36
COc1cc(Nc2ncc(F)c(Nc3ccc4c(n3)NC(=O)C(C)(C)O4)n2)cc(OC)c1OC [R406(free base)]	1.26 ± 0.028
